# According to PubChem BioAssay AID504433 (National Center for Advancing Translational Sciences (NCATS), 2011):
# “And” between values parts separate entries of the source, which are not always exact repeats. Equal entries are not always repeated. Results filed as inconclusive are left out. A number with no mark means an inactive call. The source made the active and inactive calls. Calls come from the whole dose curve; as a rule, active = well fitted inhibition curve with a large enough effect; inconclusive = small, poorly fitted or top-dose-only effect; inactive = flat fitted curve, though single readings scatter.
# Experiment: Secondary Assay for lipid storage modulators: Cytotoxcity for probe SAR round 2
# Details: Drosophila S3 cells viability, CellTiter-Glo ATP luminescence, 24 h; series mostly up to 46.1 µM; activity change, negative = cytotoxicity: at the top concentration
# Text: NIH Molecular Libraries Probe Production Centers Network [MLPCN] NIH Chemical Genomics Center [NCGC] MLPCN Grant: 1 R03 MH085686-01 Assay Submitter (PI): Beller, Mathias; Max-Planck-Institut fur Biophysikalische Chemie, Germany. NCGC Assay Overview: Storing lipids as a reservoir for energy or the anabolism of elementary metabolites is a common feature of probably all cells and is conserved from bacteria to humans. The universal cellular lipid storage organelle is the so-called lipid storage droplet (LD). Although ubiquitous, LDs share a simple structure composed of a hydrophobic core that harbors the storage lipids, which is shielded by a droplet-specific phospholipid monolayer to which proteins are attached. The current model of LD biogenesis involves an incorporation of the lipid core into the membrane leaflets of the endoplasmic reticulum (ER) followed by a subsequent budding-like maturation of a LD, which ultimately pinches off. Once released, LD volume can increase by localized lipogenesis or fusion of existing droplet. Storage lipids are re-mobilized enzymatically by lipase activity. Lipase regulation in the adipocyte is heavily studied and involves multiple components including catecholamine signaling, the LD-associated proteins Perilipin and comparative gene identification (CGI-58) and at least two lipases named hormone sensitive lipase (HSL) and adipocyte triglyceride lipase (ATGL). LD regulation outside of the adipocyte is poorly understood and only few components are known. However, there is an urgent need to learn more about ectopic fat depots as mislocalized storage of lipids, for example in the liver or muscle, is an eminent health problem associated with insulin resistance or the metabolic syndrome. We developed a laser-scanning cytometer assay to enable 1,536-well screening and combined the results of the small molecules screen with an RNAi database based on lipid storage. The compound was tested here for cytotoxcity using CellTiter-Glo.
# Assay Protocol Summary: Cytotoxcity assay was performed with embryonic Drosophila S3 cells (Bloomington Drosophila Genomics Resource Center [DGRC]). We dispensed 4 uL of cells at 1.25 x 10^6 cells/mL into Greiner solid white 1,536-well plates with a bottle-valve solenoid-based dispenser (Aurora) to obtain 5,000 cells/well. A total of 23 nL of compound solution of different concentrations were transferred to the assay plates using a Kalypsys pin tool equipped with a 1,536-pin array containing 10-nL slotted pins (FP1S10, 0.457-mm diameter, 50.8 mm long; V&P Scientific). One microliter of oleic acid (400 uM) was added, and the plate was lidded with stainless steel rubber gasket lined lids containing pinholes. After 24 hrs of incubation at 24 degrees Celsius and 95% humidity, 4 uL of CellTiter-Glo (Promega) was added to the wells. Luminescence was detected on the Perkin Elmer ViewLux.
SMILES,Potency,"activity change, negative = cytotoxicity [%]"
O=C(NC1CCCc2c1cnn2-c1ccc(F)cc1F)c1ccccc1 (configuration not stated),4.99 µM (active),
O=C(N[C@H]1CCCc2c1cnn2-c1ccc(F)cc1F)c1ccccn1,,-19.2
CC(C)(C)OC(=O)NCCOCCOCCOc1ccc(-n2ncc3c2CCCC3NC(=O)c2ccccn2)cc1 (configuration not stated),3.15 µM (active),
CCOC(=O)C1CCN(C(=O)C(C)(C)NC(=O)Nc2ccccc2Cl)CC1,,-19
O=C(NC1CCCc2c1cnn2-c1ccc(F)cc1F)c1ccccn1 (configuration not stated),7.05 µM (active) and 11.2 µM (active),
CCN(CC)C(=O)C1CCN(C(=O)C(C)(C)NC(=O)Nc2ccccc2Cl)CC1,,-15.3
O=C(NC1CCCc2c1cnn2-c1ccc(F)cc1F)c1cccs1 (configuration not stated),5.6 µM (active),
CCOC(=O)C1CCN(C(=O)C(C)(C)NC(=O)Nc2ccc(OC)c(Cl)c2)CC1,,-11.8
CCOC(=O)C1CCN(C(=O)C(C)(C)NC(=O)Nc2ccc(C#N)cc2)CC1,,-23.1
CCOC(=O)C1CCN(C(=O)C(C)(C)NC(=O)Nc2ccc3ccccc3c2)CC1,,-17.5
CCOC(=O)C1CCN(C(=O)C(C)(C)NC(=O)Nc2cccc(C(=O)OC)c2)CC1,,-4.92
CC(C)(C)OC(=O)NCCOCCOCCOc1cccc(-n2ncc3c2CCCC3NC(=O)c2ccccn2)c1 (configuration not stated),5.6 µM (active),
CCOC(=O)C1CCN(C(=O)C(C)(C)NC(=O)Nc2ccc3c(c2)CCC3)CC1,,-14.7
CCOC(=O)C1CCN(C(=O)C(C)(C)NC(=O)Nc2ccc(F)c(F)c2)CC1,,-14.3
CCOC(=O)C1CCN(C(=O)C(C)(C)NC(=O)Nc2cccc(-c3csc(C)n3)c2)CC1,,-12.3
CCOC(=O)C1CCN(C(=O)C(C)(C)NC(=O)Nc2ccc(CN3CCOCC3)cc2)CC1,,-4.86
CC(C)(NC(=O)Nc1ccccc1Cl)C(=O)N1CCC(C(=O)O)CC1,,-14.9
CCOC(=O)C1CCN(C(=O)C(C)(C)NC(=O)Nc2ccc(N(C)C)cc2)CC1,,-8.42
CCNC(=O)C1CCN(C(=O)C(C)(C)NC(=O)Nc2ccccc2Cl)CC1,,-13.9
CCOC(=O)C1CCN(C(=O)C(C)(C)NC(=O)Nc2ccc(N)cc2)CC1,,-12
CCOC(=O)C1CCN(C(=O)C(C)(C)NC(=O)Nc2ccc(Cl)cc2Cl)CC1,,-16.8
CCOC(=O)C1CCN(C(=O)C(C)(C)NC(=O)Nc2cccc(OC)c2)CC1,,-15.5
